# Screening data as filed in PubChem BioAssay.
# LDHA inh – LDHA (human) enzyme inhibition. 480,000 compounds, 0.15% hits. activity change, % (values are at about 110 or 230 µM). purified LDHA, NADH/diaphorase-resazurin fluorescence; hits give low values. AID 1347041. P00338; in the data active = activity change below about -30%; inconclusive = mostly about -25% to -30%;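 note: plate controls were DMSO wells for no effect and wells without enzyme for full effect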
#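 LDH5 2 nM; NADH 0.06 mM, pyruvate 0.2 mM; 200 mM Tris pH 7.4, EDTA, Tween-20; 5 min RT. Detection: diaphorase 0.133 mg/mL + resazurin 37 µM, fluorescence ex540/em590 at 0 and 20 min; normalized to enzyme-free and DMSO wells.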
# TCR act – T cell receptor activation | primary human leukocytes, anti-CD3, IL-2 HTRF, 48 h | Potency, µM (titrated, usually from 9.22 µM), for the others: at the top dose activation of IL-2 secretion, most hits filed as activators | 330,000 tested, under 10 active | AID 504894; note: % of control where 0% means no effect
#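 48 hr co-incubation of compounds, a-CD3 beads and primary human leukocytes; IL-2 quantified homogeneously by HTRF with anti-IL-2 K and d2 conjugates.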
# TSHR antag – human thyrotropin receptor antagonism; activity change, negative = inhibition, % at 11.5 µM; TSHR-expressing cells, TSH-stimulated cAMP HTRF, 2 h; hits give low values; 330,000 compounds, 0.2% hits;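 active = activity change below a set negative limit, meaning inhibition stronger than a set level, cut at about -70% in these data; inconclusive = activity change between two set negative limits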; note: % is set by controls: 0 for no effect and ±100 for the full control effect
# Target sequence (P16473 whole entry, looked up): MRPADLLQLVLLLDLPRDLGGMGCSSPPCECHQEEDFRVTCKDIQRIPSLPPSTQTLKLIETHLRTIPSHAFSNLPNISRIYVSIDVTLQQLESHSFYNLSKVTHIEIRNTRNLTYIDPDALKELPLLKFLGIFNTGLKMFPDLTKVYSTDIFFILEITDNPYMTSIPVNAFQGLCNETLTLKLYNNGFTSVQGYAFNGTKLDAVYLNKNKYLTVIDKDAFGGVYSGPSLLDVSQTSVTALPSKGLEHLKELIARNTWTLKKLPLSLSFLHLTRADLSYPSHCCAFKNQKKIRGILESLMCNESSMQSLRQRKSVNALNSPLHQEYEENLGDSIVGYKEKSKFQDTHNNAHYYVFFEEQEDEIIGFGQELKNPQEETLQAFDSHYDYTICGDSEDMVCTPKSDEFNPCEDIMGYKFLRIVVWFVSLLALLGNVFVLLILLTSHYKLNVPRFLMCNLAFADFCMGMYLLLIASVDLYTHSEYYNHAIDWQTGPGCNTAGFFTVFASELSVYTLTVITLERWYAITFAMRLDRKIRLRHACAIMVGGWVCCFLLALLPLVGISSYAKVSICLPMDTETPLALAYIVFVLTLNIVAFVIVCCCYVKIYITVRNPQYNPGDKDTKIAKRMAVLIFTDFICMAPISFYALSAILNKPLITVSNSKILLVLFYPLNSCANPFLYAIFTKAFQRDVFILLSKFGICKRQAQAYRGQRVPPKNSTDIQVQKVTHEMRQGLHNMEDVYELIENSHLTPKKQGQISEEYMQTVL
#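 Competitive HTRF cAMP read-out (cryptate anti-cAMP antibody, cAMP-d2; 30 min, room temperature) in freshly harvested TSHR cells. Compounds added before TSH at EC80 (4nM final), followed by 2 hours' incubation at 37 deg C.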
# pAkt inh – inhibitors of Akt phosphorylation | activity change, % for hits at 50 µM | AID 651550 | 360,000 compounds, 0.32% hits | Neuro2A IGF-stimulated pAkt S473 HTRF, 20 min; hits give low values; in the data active = activity change below about -80%; inconclusive = mostly about -51% to -80%; note: % is set by controls: 0 for no effect and ±100 for the full control effect
#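 Neuro2A cells in DMEM with 0.5% FBS, overnight at 37 deg C, given compound at single 50 µM final, then IGF (6 nM final) for 20 min at 37 deg C. Lysed; phospho-Akt Ser473 by HTRF after 24 h, 665/615 ratio.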
# RGS4 inh – blocks human RGS4-accelerated GTP hydrolysis. P49798. Transcreener GDP fluorescence polarization, RGS4-accelerated GTP hydrolysis. Potency, µM (doses to about 114 µM), for the others: top-dose activity change, negative = inhibition, actives largely listed as inhibitors. 390,000 compounds, 0.039% hits; note: potency is the fitted concentration of half-maximal effect; % is set by controls: 0 for no effect and ±100 for the full control effect; nearly all actives have a fitted effect of over 75% in size
#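 MLSMR compounds (23 nl, pin-transferred) preincubated 10 min at room temperature with a 500nM (2x) first reagent, then RGS4 at 900nM (2x) plus Transcreener GDP mix added; fluorescence polarization (620/688 nm) read before and after 90 min at 30 °C.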
# GRP78 ERSR act – inducers of ER stress response in human glioma cells; Potency, µM, without a hit: at the top dose activation, most hits filed as activators; 420,000 compounds, 0.02% hits; U87-MG GRP78 promoter luciferase reporter, 16 h; note: potency is the fitted concentration of half-maximal effect; series mostly up to about 76 µM; % of control where 0% means no effect; nearly all actives have a fitted effect of over 35% in size
#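 ERSR induction read as luciferase luminescence (Bright-Glo, 10 min at room temperature) in stably transfected human U87-MG glioma cells exposed to compounds for 16 h, using GRP78 as sensor.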
# Starred values were filed as active, the others as inactive; i = inactive; ? = inconclusive; / = no result shown; ! = a repeat was not active; [ ] = another dose, or the depositor's remark. Most compounds without a hit are left out; they make up all but 0.55% or so of the library. Unless noted, calls come from the whole dose curve; as a rule, active = well fitted curve in the direction sought with a large enough effect; inconclusive = small, poorly fitted or top-dose-only effect, or another doubt; inactive = no such curve, though single readings can be large; an effect the other way counts as inactive or inconclusive.
SMILES,LDHA inh,TCR act,TSHR antag,pAkt inh,RGS4 inh,GRP78 ERSR act
CC1CCCN(Cc2cnc(Cl)s2)C1 (stereo not given),-3,-1%,1,-108%*,43%,-3%
N#Cc1nc(-c2ccco2)oc1N1CCN(CC(=O)N2CCNC2=O)CC1,0,/,/,/,/,/
C1CCC(N=C(NC23CC4CC(CC(C4)C2)C3)N2CCOCC2)CC1,/,/,6,/,7%[56.9 µM],-3%
COc1cc(C(=O)Nc2ccc(NC(=O)C3CCCCC3)nc2)cc(OC)c1OC,-1,9%,-6,i,-14%,-2%
COc1ccc(CCNC(=O)c2cccc3c2C(=O)N(C2CCCCC2)C3)cc1OC,-3,-2%,-78*,i,-16%,-5%
COC(=O)c1ccc(NC(=O)C2CCN(c3oc(-c4ccco4)nc3C#N)CC2)cc1,12,/,/,/,/,/
Cn1nc(C(F)(F)F)c(-c2cccc(C(F)(F)F)c2)c1NC(=O)CSCC(=O)O,-4,-7%,-74*,i,26%,0%
Cc1ccc(NC(=O)CCc2nnc3ccc(NCc4ccco4)nn23)nc1,1,6%,-96*,i,18%[11.4 µM],-3%
CC(C)(C=O)C1=CC(=O)c2ccccc2C1=O,45,-1%[46.1 µM],-87*,i,-130%,-13%
COc1ccc(-c2nnc3n2N=C(C)CS3)cc1,-3,-1%,29,-84%*,-1%,-1%
O=C(c1cc(-c2ccncc2)nc2ccc(Br)cc12)N1CCN(c2ccccn2)CC1,0,2%,/,-114%*,-13%,2%
O=C1ON=C(c2ccc(Cl)c([N+](=O)[O-])c2)/C1=C/c1cccc([N+](=O)[O-])c1O,-31*,0%,19,i,-7%,0%
CCc1ccc(CNC(=O)CN2C(=O)c3cccnc3Oc3ccc(Cl)cc32)cc1,-33*,/,/,/,1%,-5%
CCOC(=O)N1CCN(C(=O)CN(Cc2ccc(Cl)cc2)S(=O)(=O)c2ccccc2)CC1,-3,-6%,0,-103%*,-10%,-4%
CCN=C1SC(CC(=O)NC(N)=O)C(=O)N1CC (stereo not given),-3,0%,1,-106%*,-11%,-4%
O=C(CCc1c[nH]c2ccccc12)NCc1ccncc1,-32*!,-11%,11,i,-6%,-3%
COc1ccccc1CNS(=O)(=O)c1ccc2[nH]cc(C(=O)O)c(=O)c2c1,-56*,-3%,-13,i,16%,-4%
O=C(NC(=S)NCCN1CCOCC1)c1ccc(F)cc1,3,-4%[46.1 µM],-1,i,-24%,0%
O=C1ON=C(c2ccccc2)/C1=C/c1ccc(OS(=O)(=O)c2ccccc2)cc1,-39*,-10%[46.1 µM],-9,i,?,-1%
CC(NCC(=O)Nc1ccccc1C(=O)NC1CC1)c1ccc(S(N)(=O)=O)cc1 (stereo not given),-33*,15%,-15,i,-4%,-2%
Cc1[nH]c2ccccc2c1N=Nc1cc(C(=O)O)cc(C(=O)O)c1,-34*,-1%,-1,i,-14%,-4%
Oc1c(Cl)cc(Cl)cc1C=Nc1cccc2ccccc12,8,/,/,/,/,/
Cc1cc(NC(=O)CS(=O)CC(=O)Nc2c(C)cccc2C)ccc1-n1cnnn1 (stereo not given),-6,2%,-12,i,-10%,-5%
CCCCn1c(SCC(=O)Nc2cc(C)on2)nc2ccsc2c1=O,2,/,3,-101%*,-3%,-3%
NC(=S)NN=C1CSSC1,2,/,/,i,/,35µM*
SMILES,LDHA inh,TCR act,TSHR antag,pAkt inh,RGS4 inh,GRP78 ERSR act
CC(=O)Nc1ccc(NC(=O)[C@@H]2CCCN2S(=O)(=O)c2ccc3c(c2)OCCO3)cc1,5,-1%,7,i,-9%,-4%
Cc1nnc(SCc2cccs2)[nH]c1=O,-7,-4%,1,i,5%,-3%
O=C(Nc1cccc2ncccc12)c1cccc(F)c1,3,/,7,-107%*,1%,-2%
CC(C)n1nnnc1SCC(=O)c1ccc2c(c1)OCCO2,2,3%,1,i,-43%[11.4 µM],-10%
O/N=C1\CCc2cc(Cl)ccc21,0,4%,2,-102%*,-9%,-1%
CNC(=O)/C(=C/c1cc2ccc(OC)cc2nc1Cl)NC(=O)c1ccccc1,6,/,/,/,/,/
CN/C=C1\C(=O)C(C)(C)Oc2ccc3ccc(=O)oc3c21,-9,1%,-7,-93%*,-31%,-2%
Cc1ccc(C2CC(=O)N3CN(Cc4ccccc4)CSC3=C2C#N)cc1 (stereo not given),70,/,/,/,/,/
COc1ccccc1-c1nnc(SCc2csc(Nc3ccc(C)cc3)n2)o1,10,/,/,/,/,/
COC(=O)c1cc(S(=O)(=O)N2CCCCC2)ccc1N1CCOCC1,0,-2%,0,i,-11%,-1%
CN1CCN(c2oc(-c3cccc(Cl)c3)nc2C#N)CC1,5,/,/,/,/,/
COc1ccc(NC(=O)Cc2c[nH]c3ccccc23)cc1S(=O)(=O)N1CCOCC1,0,2%,-3,i,14%,0%
CCc1nc(NC(=O)c2ccc(C#N)cc2)sc1C,0,/,/,/,/,/
CC1CCN(c2nc(SCCO)c(C#N)c3c2CCCC3)CC1,7,/,/,/,/,/
CC(C)(C)c1ccc(OCC(O)CN2CCN(C(=O)c3ccccc3)CC2)cc1 (stereo not given),-20,-3%,16,i,-17%,-4%
Cc1n[nH]c(=S)n(/N=C/c2cccs2)c1=O,-31*,-3%,-4,i,-23%,-1%
O=C(O)CSc1nnc(CNc2ccc(Cl)cc2)n1Cc1ccccc1,-4,-1%,-11,-113%*,?,0%
Cc1ccc(-c2cc3ccccn3c2)cc1C,0,/,/,/,/,/
O=C(Nc1ccccc1Cl)c1cc(C2CC2)nn1-c1ccccc1,0,/,/,/,/,/
COc1ccc(N2C(=O)CCC2(C#N)c2ccccc2)cc1 (stereo not given),-18,/,/,/,/,/
CCOC(=O)Nc1nc(C)c(C(=O)N(C)C)s1,-6,-3%,-1,i,5%,-5%
CCOC(=O)c1ccc(-n2cccc2/C=C2\NC(=O)N(CC(=O)Nc3ccccc3C)C2=O)cc1,-7,/,/,/,/,/
CCOC(=O)c1cccc(OCC(O)CNCCOc2ccccc2F)c1 (stereo not given),-18,1%,-106*,i,15%,-4%
O=C(Nc1nnc(C2CC2)s1)c1ccc(Cl)c(S(=O)(=O)N2CCc3ccccc3C2)c1,-4,1%[46.1 µM],-90*,i,-35%,-3%
COc1cc2c(cc1OC)CN(CC(=O)Nc1ccc(C#N)cc1)CC2,1,-5%,2,-107%*,20%,-3%
O=C(Oc1cccc2cccnc12)c1ccco1,2,-4%[46.1 µM],1,-110%*,5%,6%
